According to PubChem BioAssay (NCI):
Several values for one entry are separate records, joined by “and”; a condition that tells them apart may be missing. Identical values can stand only once. About 83,000 compounds went through this panel and 20% of them were active in at least one assay; those are over-represented in the sample as a whole.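 The test compound was applied at a single concentration to cells in 96-well plates for 48 hours, and percent growth was recorded.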 A number with no mark means an inactive call. Activity calls are given as the source filed them. Rule for the calls: active = growth percent below 10; inactive = the rest.

The compounds below were run on MDA-MB-468 breast (assay: NCI-60 one-dose screen, 48 h (100 = growth as untreated, 0 = no growth, -100 = all killed)). Settings: 10 µM unless noted.
In the case of `O=C1/C(=C/c2ccccc2[N+](=O)[O-])Cc2ccccc21`, the growth is reported as -46.2% (active) and -17.9% (active). Compound `COc1ccc2c(c1)c(-c1nc(-c3cn(C)c4ncccc34)cs1)cn2CCN` has a growth of 16.1%. `CC(C)=CCC[C@](C)(O)[C@H]1CC[C@]2(C)[C@@H]1CC[C@@H]1[C@@]3(C)C/C(=C/c4ccccc4)C(=O)C(C)(C)[C@@H]3CC[C@]12C` was tested, and the growth was 94.7%. For `N#CC1=C(N)Oc2c(ccc3ccccc23)C1c1ccccc1Cl` (stereo not given), the growth was 8.77% (active). `O=C(CC(c1ccccc1)N1CCOCC1)c1ccccc1` (stereo not given) was tested, and the growth was 73.4%. `COc1ccc(/C(=C\c2cc(OC)c(OC)c(OC)c2)C(=O)N2CCNCC2)cc1` showed a growth of 94.3%. With `C#C[C@]1(O)CC[C@H]2[C@@H]3CC=C4c5nc(Nc6ccc(OC)cc6OC)sc5CC[C@]4(C)[C@H]3CC[C@@]21C` the growth was -6.78% (active). For `CCCCCCCCn1cc(C2=C(c3coc4ccc(OC)cc34)C(=O)NC2=O)c2ccccc21`, the growth was 103%. In the case of `COc1ccccc1/C=C/C=N/NC1=NC2C(S1)N(C)C(=O)N2C` (stereo not given), the growth is reported as -5.34% (active). For `C#CCN(C)CCCOc1ccc(NC(=O)CCCCCCC(=O)NO)cc1Cl`, the growth was -0.749% (active). With `O=C(NCCN1CCOCC1)c1cncnc1Nc1ccc2c(ccn2Cc2ccccn2)c1` the growth was 98%. In the case of `CCN1C(=O)N(CC)C2Nn3c(s/c(=C4\C(=O)N(C(C)C)c5ccccc54)c3=O)=NC21` (stereo not given), the growth is reported as 9.33% (active). `O=C(Nc1cccc(-c2nc(-c3ccc(NC(=O)c4cccs4)cc3Cl)no2)c1)Nc1ccc(NC(=O)C2CC2)c(C(F)(F)F)c1` was tested, and the growth was -84.6% (active). With `CN(C)c1ccc(C(Cc2ccc3ccccc3n2)Cc2ccc3ccccc3n2)cc1` the growth was 32.6% and 77%. `Fc1ccc(CNc2c3ccccc3nc3ccccc23)cc1` gave a growth of 11.5%. `CCOC(=O)c1ccccc1OC(=O)NNc1ccccc1` gave a growth of 83.2%. For `C=CC(=O)NCc1cccc(Nc2ncc(Br)c(NCCCNC(=O)C3CCC3)n2)c1`, the growth was -80.4% (active). `O=C(Nc1ccc2c(ccn2Cc2ccccn2)c1)c1ccnnc1` gave a growth of 89.7%. `O=C(Nc1ncc(Cc2ccc(Cl)cc2)s1)c1ccc2c(c1)OCCO2` was tested, and the growth was 47.1%. `CS(=O)(=O)c1ccc(/C(=N/N=C(N)N)c2ccc(F)cc2)cc1` was tested, and the growth was -5.12% (active). Compound `C=C1C(=O)O[C@H]2[C@H]1CC/C(COC(=O)n1ccnc1C)=C\CC[C@@]1(C)O[C@@H]21` has a growth of 76.4%. For `COc1ccc([C@@H]2[C@@H](O)C(=O)N2c2cc(OC)c(OC)c(OC)c2)cc1Cl`, the growth was 22.8%. In the case of `CCCCCc1ccc(S(=O)(=O)Nc2cccc(-c3csc(NC(=O)CCCCCN4CCN(C)CC4)n3)c2)cc1`, the growth is reported as 79%. In the case of `Nc1nc2ccc(-c3nc4ccc5[nH]ncc5c4c4c3CCC4)cc2s1`, the growth is reported as -5.96% (active). In the case of `C[C@@H]1COCCN1c1cc(C2([S@](C)(=N)=O)CC2)nc(-c2ccnc3[nH]ccc23)n1`, the growth is reported as 28.3%. With `CC(C)(C)CC1(C)NC(=O)NC1=O` (stereo not given) the growth was 96.1%. With `O=C(c1ccccc1)N(CCCl)C(=O)N(CCCl)C(=O)c1ccccc1` the growth was 111%. `O=C(O)CCCCCCCCCCN1C(=O)/C(=C2/C(=O)N(CC(=O)O)c3ccc(Br)cc32)SC1=S` gave a growth of 102%. `COc1ccc(OC)c(NC(=O)c2sc3nc4c(cc3c2N)C(=O)CCC4)c1` gave a growth of 37.5%. For `O=C(Nc1cccc(Cl)c1)Nc1nccs1`, the growth was -0.235% (active). Compound `COC1C/C(=N\O)C2OC(c3ccccc3)OCC2O1` (stereo not given) has a growth of 105%. With `CCCCCn1c(C)cc(/C=C\c2ccc3cc(C)ccc3[n+]2C)c1C` the growth was -82.4% (active). Compound `COc1ccc2nc(-c3ccc(-c4noc(-c5ccc(Cl)cc5)n4)cc3)[nH]c2c1` has a growth of 37.5%. `C=C1CC[C@@H]2C(C)(C)[C@@H](O)CC[C@@]2(C)[C@@H]1COc1ccc2ccc(=O)oc2c1` was tested, and the growth was 53.1%. Compound `C[C@]12CC[C@@H]3c4ccc(OS(=O)(=O)O)cc4CC[C@H]3[C@@H]1CC[C@@H]2NS(=O)(=O)c1ccc(-c2ccccc2)cc1` has a growth of 76.8%. `Cc1ccc(-c2nc(SCC(=O)N3CCN(c4cc5c(cc4F)c(=O)c(C(=O)O)cn5C4CC4)CC3)nc(Cl)c2C#N)cc1` showed a growth of 95%. With `COc1cc(CN2CCC(N3CCCC3=O)c3ccccc32)cc(OC)c1OC` (stereo not given) the growth was 36.3%. `CN1CCN(c2cnc(C(=O)Nc3cc(F)cc4cccnc34)cn2)CC1` was tested, and the growth was 9.54% (active). `O=C(O/C(=C/c1ccccc1)C(F)(F)F)c1ccccc1` gave a growth of 109%. `CC1(C)CC[C@]23CC[C@]4(C)[C@H](CC[C@@H]5[C@@]6(C)C/C(=C/O)C(=O)C(C)(C)[C@@H]6CC[C@]54C)[C@H]2[C@H]1OC3` was tested, and the growth was 119%.
